# Hit rate of the full screen: of about 290,000 compounds, about 3,000 (1%) were called active. The sample holds actives, similar compounds and a random draw of the others, so the mix is not that of the screen. Rule as the data show it: active = inhibition mostly above about 36% (no sharp cut-off); inactive = mostly below about 34%.
# Assay: inhibition of NOD1-driven NF-kB reporter – cell-based, luminescence, uHTS, primary screen (AID 1578);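 also: HEK-293T reporter cells stimulated with the NOD1 agonist gamma-tri-DAP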
# Details: NOD1-driven NF-kB luciferase reporter cells, at 4 µM, stronger effect = higher value
row,Structure (SMILES),inhibition
1,COCCC(=O)NC1CCCc2c1cnn2-c1cccc(C)c1C (stereo not drawn),-25.1% (inactive)
2,O=C(CCC(=O)N1CCSc2ccccc21)NCc1cccc(Br)c1,-27.1% (inactive)
3,CNc1ccc(/C=C2\COc3ccccc3C2=O)cc1[N+](=O)[O-],-7.1% (inactive)
4,O=C(Nc1ccncc1)c1c(F)c(F)c(F)c(F)c1F,11% (inactive)
5,Cc1ccc(C(=O)c2oc3nc(C)cc(C)c3c2N)cc1,-6.8% (inactive)
6,CC(=O)Nc1ccc(S(=O)(=O)N2CCN(c3ncccn3)CC2)cc1,-2% (inactive)
7,COc1ccc(Cc2n[nH]c(=S)n2Cc2ccccc2)cc1Cl,44.7% (active)
8,Cc1ccc(S(=O)(=O)/N=C(\CN2CCCCC2)N2CCOCC2)cc1,10.8% (inactive)
9,O=C(Nc1cccnc1Cl)c1ccc2c(Cl)c3c(nc2c1)CCC3,-39.9% (inactive)
10,COc1ccc(Oc2nc3c(c(=O)n(C)c(=O)n3C)n2C)cc1,18.3% (inactive)
11,O=c1nc(SCc2ccccc2Cl)nc(-c2ccc(Cl)cc2)[nH]1,57.8% (active)
12,O=C1C2CCCN2C(c2ccc(F)cc2)N1c1cccc(Cl)c1 (stereo not drawn),-10.3% (inactive)
13,CN1Cc2c(N3CCOCC3)nc3sc(C#N)c(N)c3c2CC1(C)C,-1.3% (inactive)
14,COc1ccc(-c2nnn(CC(=O)c3c[nH]c4ccccc34)n2)cc1OC,-7.9% (inactive)
15,O=C(COC(=O)COc1ccccc1Cl)Nc1ccccc1OC(F)F,-10.4% (inactive)
16,CCN1CCN(CC(=O)Nc2ccc(C)cc2C)C(=O)C1=O,29.5% (inactive)
17,O=C(CN1CCCC1)Nc1nnc(-c2cccs2)s1,74.9% (active)
18,CC(=O)c1c(C)[nH]c(C(=O)OCC(=O)NCCc2ccc(F)cc2)c1C,-0.8% (inactive)
19,COc1cccc2c1-c1c(O)cccc1C2=O,-18.2% (inactive)
20,CC(=O)Nc1ccc(NC2=Nc3ccccc3N3C2=Nc2c(c(C)nn2-c2ccccc2)C3c2ccccc2)cc1 (stereo not drawn),99% (active)
21,O=C(CCl)Nc1c[nH]c(=O)[nH]c1=O,-31.2% (inactive)
22,O=C(Nc1nc(-c2ccccc2)c(-c2ccccc2)o1)c1ccc(F)cc1,97.4% (active)
23,O=C(NNC(=O)c1ccccn1)c1cccc([N+](=O)[O-])c1,-43.1% (inactive)
24,O=C(Nc1ccc(OC(F)F)c(Cl)c1)Nc1ccc2c(c1)OCO2,-34.5% (inactive)
25,O=C(COc1ccccc1Cl)NCCCNC(=O)c1cnccn1,27.3% (inactive)
26,NC(=O)c1ccc(C(=O)N/N=C/c2cccc(Oc3ccccc3)c2)cc1,-28.7% (inactive)
27,Cc1ccc(C(C(=O)NC2CCCC2)N(C(=O)Cc2cccs2)c2ccc3c(c2)OCCO3)cc1 (stereo not drawn),-7.5% (inactive)
28,COC(Cn1c(-c2cccc(S(=O)(=O)N(C)C)c2)n[nH]c1=S)OC,-34.1% (inactive)

# — PubChem BioAssay AID1578 (Sanford-Burnham Center for Chemical Genomics, 2009)
